For 36 compounds, outcome and AC50 results are on record in PubChem BioAssay (EPA / NIEHS).

Calls of active or inactive are those of the source. The calls were made as follows: active = hit-call score of the fitted dose curve at least 0.9, where 1 is the maximum; inactive = score below 0.9.

Read-out in one experiment: Vascular cell adhesion molecule 1 (VCAM1), VCAM1 (gene 7412)
The experiment is described as follows: BSK_CASM3C_VCAM1: BioMAP Diversity Plus: CASM3C Assay for Vascular cell adhesion molecule 1 (VCAM1) Biomarker Activity (AID 2283055).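 Also: VCAM-1 protein level quantified by ELISA on the cells.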 Particulars: primary human coronary artery smooth muscle cells; actives raise or lower the signal.
Regarding `CN(C)C(=O)Nc1cccc(C(F)(F)F)c1`, the result was inactive.

For the compound `COP(=O)(NC(C)=O)SC` (configuration not stated), the result was inactive.

In the case of `CN(C)NC(=O)CCC(=O)O`, the outcome was inactive.

Take `C[Si](Cn1cncn1)(c1ccc(F)cc1)c1ccc(F)cc1`: the result was inactive.

Regarding `CCCOCC(=Nc1ccc(Cl)cc1C(F)(F)F)n1ccnc1`, the AC50 was 20 µM (active).

Turning to `CC1=NNC(=O)N(/N=C/c2cccnc2)C1`, the outcome was inactive.

Consider `C#CCC1=C(C)C(OC(=O)C2C(C=C(C)C)C2(C)C)CC1=O` (configuration not stated), for which the outcome was inactive.

For the compound `COP(=O)(OC)C(O)C(Cl)(Cl)Cl` (configuration not stated), the result was inactive.

In the case of `COP(=O)(OC)SCn1c(=O)oc2cc(Cl)cnc21`, the AC50 was 20 µM (active).

On to `CCOP(=S)(Oc1cnc(C(C)(C)C)nc1)OC(C)C` (configuration not stated), for which the outcome was inactive.

Take `CNC(=O)ON=C(SC)C(=O)N(C)C`: the result was inactive.

Regarding `CCOP(=S)(OCC)SCCSCC`, the outcome was inactive.

As to `CNc1cnn(-c2cccc(C(F)(F)F)c2)c(=O)c1Cl`, the result was inactive.

On to `CC1(C(=O)Nc2ccc(O)c(Cl)c2Cl)CCCCC1`, for which the outcome was inactive.

For `CN1COCN(Cc2cnc(Cl)s2)C1=N[N+](=O)[O-]`, the result was inactive.

As for `CCCCSP(=O)(SCCCC)SCCCC`, the result was inactive.

Regarding `CC(C1CC1)C(O)(Cn1cncn1)c1ccc(Cl)cc1` (configuration not stated), the result was inactive.

For `CC[C@H](C)[C@H]1O[C@]2(C=C[C@@H]1C)C[C@@H]1C[C@@H](C/C=C(\C)[C@@H](O[C@H]3C[C@H](OC)[C@@H](O[C@H]4C[C@H](OC)[C@@H](NC)[C@H](C)O4)[C@H](C)O3)[C@@H](C)/C=C/C=C3\CO[C@@H]4[C@H](O)C(C)=C[C@@H](C(=O)O1)[C@]34O)O2`, the concentration at half-maximal activity (AC50) is 12 µM (active).

Take `CC(C)=CC1C(C(=O)OCN2C(=O)C3=C(CCCC3)C2=O)C1(C)C` (configuration not stated): the concentration at half-maximal activity (AC50) was 13.6 µM (active).

For `CC(Oc1cccc(Cl)c1)C(=O)O` (configuration not stated), the outcome was inactive.

Regarding `CCc1cccc(C)c1N(C(=O)CCl)C(C)COC` (configuration not stated), the outcome was inactive.

For `Cc1nn(-c2cc(NS(C)(=O)=O)c(Cl)cc2Cl)c(=O)n1C(F)F`, the result was inactive.

For `N#CSCSC#N`, the AC50 is 19.3 µM (active).

Regarding `Cc1ccn2nc(S(=O)(=O)Nc3c(F)cccc3F)nc2n1`, the outcome was inactive.

With `C[N+]1(C)CCCCC1`, the result was inactive.

With `CCCOc1nn(C(=O)NS(=O)(=O)c2ccccc2C(=O)OC)c(=O)n1C`, the result was inactive.

As for `Nc1nc(N)nc(NC2CC2)n1`, the result was inactive.

As for `Nc1c(Cl)cc([N+](=O)[O-])cc1Cl`, the result was inactive.

As for `CCc1cccc(CC)c1N(COC)C(=O)CCl`, the outcome was inactive.

Take `CCCSP(=O)(OCC)Oc1ccc(Br)cc1Cl` (configuration not stated): the outcome was inactive.

In the case of `S=C1NCCN1`, the result was inactive.

As for `CCOP(=S)(OCC)Oc1ccc([N+](=O)[O-])cc1`, the outcome was inactive.

For `CCC(=O)Nc1ccc(Cl)c(Cl)c1`, the outcome was inactive.

Turning to `CCCCOC(=O)c1ccccc1C(=O)O`, the result was inactive.

In the case of `C#CC(C)(C)NC(=O)c1cc(Cl)cc(Cl)c1`, the result was inactive.

Take `COc1cc(OC)nc(Sc2cccc(Cl)c2C(=O)O)n1`: the result was inactive.

Read-out in the next experiment: Epidermal growth factor receptor (EGFR), EGFR (gene 1956)
The experiment is described as follows: BSK_hDFCGF_EGFR: BioMAP Diversity Plus: hDFCGF Assay for Epidermal growth factor receptor (EGFR) Biomarker Activity (AID 2283057). Conditions: primary human foreskin fibroblasts; actives raise or lower the signal. Put shortly: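 Primary human foreskin fibroblasts were exposed to compound for 24 h, after which cell-surface EGFR was quantified by ELISA. Activity was fitted bidirectionally against the DMSO negative control as baseline.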
Take `CN(C)C(=O)Nc1cccc(C(F)(F)F)c1`: the outcome was inactive.

Turning to `COP(=O)(NC(C)=O)SC` (configuration not stated), the outcome was inactive.

Regarding `CN(C)NC(=O)CCC(=O)O`, the result was inactive.

As to `C[Si](Cn1cncn1)(c1ccc(F)cc1)c1ccc(F)cc1`, the result was inactive.

With `CCCOCC(=Nc1ccc(Cl)cc1C(F)(F)F)n1ccnc1`, the half-maximal activity concentration (AC50) was 33.8 µM (active).

`CC1=NNC(=O)N(/N=C/c2cccnc2)C1`: the outcome was inactive.

Consider `C#CCC1=C(C)C(OC(=O)C2C(C=C(C)C)C2(C)C)CC1=O` (configuration not stated), for which the outcome was inactive.

Regarding `COP(=O)(OC)C(O)C(Cl)(Cl)Cl` (configuration not stated), the outcome was inactive.

For `COP(=O)(OC)SCn1c(=O)oc2cc(Cl)cnc21`, the result was inactive.

For `CCOP(=S)(Oc1cnc(C(C)(C)C)nc1)OC(C)C` (configuration not stated), the outcome was inactive.

For `CNC(=O)ON=C(SC)C(=O)N(C)C`, the outcome was inactive.

With `CCOP(=S)(OCC)SCCSCC`, the outcome was inactive.

As to `CNc1cnn(-c2cccc(C(F)(F)F)c2)c(=O)c1Cl`, the outcome was inactive.

Take `CC1(C(=O)Nc2ccc(O)c(Cl)c2Cl)CCCCC1`: the outcome was inactive.

Take `CN1COCN(Cc2cnc(Cl)s2)C1=N[N+](=O)[O-]`: the result was inactive.

For the compound `CCCCSP(=O)(SCCCC)SCCCC`, the result was inactive.

Take `CC(C1CC1)C(O)(Cn1cncn1)c1ccc(Cl)cc1` (configuration not stated): the result was inactive.

`CC[C@H](C)[C@H]1O[C@]2(C=C[C@@H]1C)C[C@@H]1C[C@@H](C/C=C(\C)[C@@H](O[C@H]3C[C@H](OC)[C@@H](O[C@H]4C[C@H](OC)[C@@H](NC)[C@H](C)O4)[C@H](C)O3)[C@@H](C)/C=C/C=C3\CO[C@@H]4[C@H](O)C(C)=C[C@@H](C(=O)O1)[C@]34O)O2`: the AC50 was 11.7 µM (active).

`CC(C)=CC1C(C(=O)OCN2C(=O)C3=C(CCCC3)C2=O)C1(C)C` (configuration not stated): the outcome was inactive.

Turning to `CC(Oc1cccc(Cl)c1)C(=O)O` (configuration not stated), the outcome was inactive.

In the case of `CCc1cccc(C)c1N(C(=O)CCl)C(C)COC` (configuration not stated), the outcome was inactive.

Regarding `Cc1nn(-c2cc(NS(C)(=O)=O)c(Cl)cc2Cl)c(=O)n1C(F)F`, the result was inactive.

For the compound `N#CSCSC#N`, the half-maximal activity concentration (AC50) is 1.68 µM (active).

As for `Cc1ccn2nc(S(=O)(=O)Nc3c(F)cccc3F)nc2n1`, the result was inactive.

On to `C[N+]1(C)CCCCC1`, for which the result was inactive.

Consider `CCCOc1nn(C(=O)NS(=O)(=O)c2ccccc2C(=O)OC)c(=O)n1C`, for which the outcome was inactive.

On to `Nc1nc(N)nc(NC2CC2)n1`, for which the result was inactive.

With `Nc1c(Cl)cc([N+](=O)[O-])cc1Cl`, the result was inactive.

In the case of `CCc1cccc(CC)c1N(COC)C(=O)CCl`, the result was inactive.

As to `CCCSP(=O)(OCC)Oc1ccc(Br)cc1Cl` (configuration not stated), the outcome was inactive.

On to `S=C1NCCN1`, for which the result was inactive.

Turning to `CCOP(=S)(OCC)Oc1ccc([N+](=O)[O-])cc1`, the outcome was inactive.

`CCC(=O)Nc1ccc(Cl)c(Cl)c1`: the outcome was inactive.

Turning to `CCCCOC(=O)c1ccccc1C(=O)O`, the outcome was inactive.

Consider `C#CC(C)(C)NC(=O)c1cc(Cl)cc(Cl)c1`, for which the result was inactive.

Regarding `COc1cc(OC)nc(Sc2cccc(Cl)c2C(=O)O)n1`, the outcome was inactive.
